PubChem BioAssay (NCI)
Compounds without any hit were thinned out: in the full panel of roughly 83,000, 20% have a hit.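 Method: cells in 96-well plates; compound added at one concentration; 48 h incubation; percent growth measured; values under 10 scored active.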 Unmarked numbers belong to inactive results. The source made the active and inactive calls.

Assays:
Assay in all cases: NCI-60 one-dose screen, 48 h (100 = growth as untreated, 0 = no growth, -100 = all killed)
Conditions in all cases: 10 µM unless noted
BT-549 breast = tested on: BT-549 breast
MDA-MB-435 melanoma = tested on: MDA-MB-435 melanoma
SW-620 colon = tested on: SW-620 colon
MCF7 breast = tested on: MCF7 breast
HCT-116 colon = tested on: HCT-116 colon
HCC-2998 colon = tested on: HCC-2998 colon
KM12 colon = tested on: KM12 colon

| SMILES | growth (BT-549 breast) | growth (MDA-MB-435 melanoma) | growth (SW-620 colon) | growth (MCF7 breast) | growth (HCT-116 colon) | growth (HCC-2998 colon) | growth (KM12 colon) |
| --- | --- | --- | --- | --- | --- | --- | --- |
| COC(=O)c1ccc(CSc2nnc(-c3ccncc3)o2)cc1 | 104% | 106% | 108% | 96.6% | 97.6% | 110% | 109% |
| C=C1c2c(C)nn(-c3ccc(S(N)(=O)=O)cc3)c2N(C)C23CC1C1(C)c4c(C)nn(-c5ccc(S(N)(=O)=O)cc5)c4N(C)C(C)(CC12)C3 (centres undefined) | 49.6% | 32.9% | 39.2% | 15.9% | 14.4% | 47% | 33.1% |
| CCN(CC)N=Nc1nn(C(=O)Nc2ccc(Cc3ccccc3)cc2)c2ccc(Cl)cc12 | 84.1% | 43% | 44.4% | 40.4% | 44% | 43.2% | 56.6% |
| C=C1C(=O)O[C@H]2[C@H]1CC/C(Cn1cc(CNCCc3c[nH]c4ccc(Cl)cc34)nn1)=C\CC[C@@]1(C)O[C@@H]21 | 74.7% | 68% | 2.69% (active) | 42.9% | 11.2% | 103% | 82.9% |
| CCCn1nc(-c2ccccc2)c2c(-c3ccccc3)onc2c1=O | 71.5% | 8.42% (active) | 43.5% | 40.9% | 58.9% | 85.3% | 60% |
| CS(=O)(=O)c1ccc(N/N=C/c2c(-c3ccc(S(C)(=O)=O)cc3)[nH]c3ccc(F)cc23)cc1 | 23.9% | 40.3% | 59.7% | 18.9% | 27.1% | 52.3% | 29.2% |
| Cc1cc(Cl)nc(N(CCCNc2ccnc3cc(Cl)ccc23)Cc2ccccn2)n1 | 54% | 52.7% | 53.3% | 32.9% | 14.9% | 74.2% | 48% |
| CCCc1nc2ccccn2c1Nc1ccc(C(=O)NO)cc1 | 98.1% | 90.2% | 86.3% | 79.6% | 85.4% | 91.4% | 97.1% |
| CCCCOc1ccc(NC(=O)n2nc(N=NN(C)C)c3ccc(Cl)cc32)cc1 | 98.8% | 106% | 106% | 85.2% | 91.3% | 113% | 110% |
| CC(C)n1nc(C#Cc2cccc(O)c2)c2c(N)ncnc21 | -65.4% (active) | -25.8% (active) | 0.77% (active) | 0.624% (active) | -63.8% (active) | -2.82% (active) | -7.5% (active) |
| Cc1nc2ccc(C(=O)NCc3cc(C(=O)O)c(C)o3)cc2nc1C | 96.1% | 96.2% | 99.3% | 101% | 95.5% | 98% | 92.3% |
| CN1CCN(C(=O)[C@@]2(C)CC[C@]3(C)CC[C@]4(C)C(=CC[C@@H]5[C@@]6(C)C/C(=C/c7ccncc7)C(=O)C(C)(C)[C@@H]6CC[C@]54C)[C@@H]3C2)CC1 | 55.6% | 44.6% | 31.6% | 23.3% | 12% | 58.1% | 36.6% |
| Clc1ccc2c(NCCCN3CCN(c4nc(N5CCOCC5)nc5ccccc45)CC3)ccnc2c1 | 59.3% | -86.5% (active) | -20.3% (active) | -3.49% (active) | -0.752% (active) | -57.5% (active) | 25% |
| C=C(C)[C@@H]1CC[C@]2(CO)CC[C@]3(C)[C@H](CC[C@@H]4[C@@]5(C)C=C(C#N)C(=O)C(C)(C)[C@@H]5CC[C@]43C)[C@@H]12 | 29.3% | 17.8% | 5.54% (active) | 1.77% (active) | 10.5% | 8.97% (active) | 6.43% (active) |
| Cc1cc(N(CCCNc2ccnc3cc(Cl)ccc23)Cc2ccccn2)nc(N2CCOCC2)n1 | 90.5% | 111% | 83.5% | 87% | 57.9% | 105% | 103% |
| C[C@@H](C[C@H](CCOCc1cccnc1)c1ccccc1)c1cc2ccccc2o1 | 102% | 103% | 91.6% | 106% | 75.6% | 101% | 88% |
| CCCCN(CCCC)CCCn1c(=O)c2sc3ncccc3c2n2nnc(-c3ccccc3)c12 | 124% | -84.2% (active) | 100% | 93.2% | 83.6% | 118% | 107% |
| Clc1cnc(Nc2ccc(OCCN3CCCC3)cc2)nc1NCc1ccco1 | 45.7% | 34.5% | 6.11% (active) | -0.965% (active) | 7.55% (active) | 59.1% | 4.56% (active) |
| C=C1c2c(C)nn(-c3ccc(O)cc3)c2N(C)C23C[C@@H]1C1(C)c4c(C)nn(-c5ccc(O)cc5)c4N(C)C(C)(C[C@H]12)C3 (some centres undefined) | 28.6% | 18.7% | 31.2% | 5.99% (active) | 8.9% (active) | 44.9% | 21.2% |
| O=C(NCc1cccnc1)c1cc(-c2csc3c(=O)cc(N4CCOCC4)oc23)cc2c1OCCO2 | 54.3% | 32.9% | 46.9% | 8.29% (active) | 45.2% | 41.8% | 48.9% |
| Cc1c(C(=O)O[C@H]2[C@@H]3[C@H](C)CC[C@H]3[C@]3(C)O[C@@]2(C2CCCCC2)C[C@H]3OC(=O)CO)ccc2ccccc12 | 33.4% | 39% | 18.7% | 3.27% (active) | 3.42% (active) | 5.5% (active) | 27.9% |
| C=C(CNCCc1ccc(O)cc1)[C@@H]1CC[C@]2(COC3CCCCO3)CC[C@]3(C)[C@H](CC[C@@H]4[C@@]5(C)CCC(NCCO)C(C)(C)[C@@H]5CC[C@]43C)[C@@H]12 (some centres undefined) | 41.2% | -89.8% (active) | -76.2% (active) | -84.3% (active) | -95.3% (active) | -89.5% (active) | -84.9% (active) |
| Cc1cc(N(CCCNc2ccnc3cc(Cl)ccc23)Cc2ccccn2)nc(N2CCCC2)n1 | 91.7% | 86.7% | 70.5% | 56.9% | 50.3% | 89.2% | 82.8% |
| N#Cc1cccc(-c2nc3ccccn3c2NCCN2CCOCC2)c1 | 93.3% | 102% | 95.5% | 90.4% | 89.9% | 96.1% | 88.6% |
| C=C1c2c(C)nn(-c3ccc(N)cc3)c2N(C)C23CC1C1(C)c4c(C)nn(-c5ccc(N)cc5)c4N(C)C(C)(CC12)C3 (centres undefined) | 72.7% | 70.4% | 77.1% | 24.8% | 33.5% | 85.8% | 68.3% |
| COc1cc(NC(=O)c2cccc(-c3cc(=O)c4c(O)c(OC)c(OC)cc4o3)c2)cc(OC)c1OC | 7% (active) | 65.4% | 73.3% | 49.4% | 44.8% | 66% | 53.9% |
| CC(C)(C)CC(C)(C)Nc1c(-c2ccc(-c3ccccc3)cc2)nc2cnccn12 | 95% | 82.7% | 97.1% | 82.3% | 59.8% | 93.7% | 79.9% |
| CS(=O)(=O)c1ccc(-c2nc3cc(Cl)ccc3n2CC(=O)NO)cc1 | 97.6% | 106% | 96.2% | 81.3% | 103% | 115% | 93.9% |
| CC(C)n1nc(C#Cc2cccc3cc(-c4cccc(C(F)(F)F)c4)ncc23)c2c(N)ncnc21 | 97.7% | 67.3% | 71.8% | 75.7% | 31.4% | 98.1% | 60.9% |
| CN1CCN(C(=O)[C@]23CCC(C)(C)C[C@@H]2C2=CC[C@@H]4[C@@]5(C)Cc6c([nH]c7ccccc67)C(C)(C)[C@@H]5CC[C@@]4(C)[C@]2(C)CC3)CC1 | 97% | 84.6% | – | 69.9% | 70.7% | 99.4% | 76.3% |
